Source: PubChem
Most compounds without a hit are left out; they make up all but 2.1% or so of the library.
GalR3 antagonist – blocks the human galanin receptor 3. inhibition, % at 3 µM. actives 0.44% (n = 360,000). O60755. HEK293 GalR3-CNG cAMP membrane potential fluorescence; galR3 body fused to GalR1 C-terminus;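 active means inhibition above the screen-wide average plus 3 SD, cut at about 13% in these data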;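 further: forskolin and galanin both at EC90 stimulate the cells; cAMP rise reported by CNG channel membrane potential dye signal; 0% = forskolin plus galanin with DMSO and 100% = forskolin alone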
HIV Env fusion – HIV envelope-mediated fusion inhibition; actives 1.1% (n = 360,000); HeLa-JRFL Env/CEM21 cell fusion, luciferase; inhibition, % at 12.3 µM;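 active means mean replicate inhibition score of at least 50 and every replicate individually at or above 50; inconclusive means only one of the two criteria met; inactive means mean below 50 and not all replicates reaching 50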;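 further: 0% = plate neutral controls and 100% = maraviroc near 300 nM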
aDG glyco act – alpha-DG glycosylation activation; actives 0.22% (n = 360,000); Pro5-aDG cells, alpha-DG glycosylation AlphaScreen (IIH6); 0% Pro5, 100% B10-LARGE cell signal; activation, % at 10 µM;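 active means activation of at least 8% versus controls, or a plate z-score of at least 8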;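 further: Pro5 are CHO cells carrying HIG-tagged alpha-DG that lacks glycosylation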
Gli-Sufu antag – Gli-Sufu pathway antagonism. Sufu-KO-LIGHT fibroblasts, Gli luciferase reporter luminescence. inhibition, % at 5 µM. actives 0.74% (n = 340,000). AID 588413;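 active means inhibition above about 55%, limit read from the data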;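 further: 0% = DMSO-treated cells and 100% = wells with medium but no cells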
COUP-TFII inh – blocks human COUP-TFII nuclear receptor; inhibition, % at 8.6 µM; HEK293T NGFI-A luciferase reporter, luminescence; actives 0.7% (n = 370,000); P24468;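 active means inhibition above a per-plate cutoff, mean inhibition of test wells between control levels plus 3 SD, cut at about 38% in these data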;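 further: cells cotransfected with COUP-TFII expression vector driving the NGFI-A reporter; 0% = median of COUP-TF2 test wells and 100% = reporter-only cells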
Target sequence (P24468 whole entry, looked up): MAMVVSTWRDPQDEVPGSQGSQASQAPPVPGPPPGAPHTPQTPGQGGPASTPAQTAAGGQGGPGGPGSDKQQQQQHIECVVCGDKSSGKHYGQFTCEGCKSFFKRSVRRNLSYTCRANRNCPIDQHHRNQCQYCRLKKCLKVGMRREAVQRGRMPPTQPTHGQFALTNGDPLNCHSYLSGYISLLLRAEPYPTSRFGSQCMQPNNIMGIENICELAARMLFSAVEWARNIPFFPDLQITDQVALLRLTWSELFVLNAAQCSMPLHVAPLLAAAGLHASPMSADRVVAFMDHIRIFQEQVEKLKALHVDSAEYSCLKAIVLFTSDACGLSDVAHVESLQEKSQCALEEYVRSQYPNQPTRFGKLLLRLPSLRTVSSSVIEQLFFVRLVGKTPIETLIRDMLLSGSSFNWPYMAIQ
Gal4-VP16 ctr – inhibits VP16 reporter, flagging COUP-TFII antagonist hits. shares compounds with COUP-TFII inh. HEK293 Gal4-VP16 luciferase reporter, luminescence. inhibition, % at 8.5 µM. actives 25% (n = 2,500). AID 687007; in the data active means inhibition above about 13%
NR2F2 inh conf – COUP-TFII (NR2F2) inhibition, confirmation assay; shares compounds with COUP-TFII inh; HEK293 NGFI-A luciferase reporter, luminescence; inhibition, % at 8.5 µM; actives 45% (n = 2,500);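 active means mean inhibition over three repeats above a set limit taken from the earlier primary screen, cut at about 38% in these data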;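 further: 100% = cells given the luciferase reporter alone without the COUP-TF2 vector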
* marks the source's active call; other numbers are inactive results; i = inactive; u = inconclusive; x = no result given; [ ] = dose if it differs, or a comment.

SMILES	GalR3 antagonist	HIV Env fusion	aDG glyco act	Gli-Sufu antag	COUP-TFII inh	Gal4-VP16 ctr	NR2F2 inh conf
Cc1noc(C)c1NC(=O)Nc1ccc2c(c1)CC(=O)N([C@@H](C)CO)C[C@@H](C)[C@@H](CN(C)CC1CC1)O2	x	-4[16.7 µM]	x	x	x	x	x
CC(=O)c1cccc(CN2CCN(CCc3ccccc3)C(CCO)C2)c1 (configuration not stated)	5	4	0	1	4	x	x
C[C@H]1CN([C@@H](C)CO)C(=O)Cc2cc(NC(=O)C3CCCCC3)ccc2O[C@H]1CN(C)C(=O)Nc1cccc2ccccc12	x	-1[16.7 µM]	x	x	x	x	x
C/C(=N\NC(=O)CCc1ccccc1)C1C(=O)c2ccccc2C1=O	-6	-2	0	14	3	x	x
CN(Cc1ccc(OC(F)F)cc1)C(=O)c1cccc(S(=O)(=O)N2CCN(c3ccccc3)CC2)c1	-6	x	2	41	67*	13*	55*
CCN1CCN(CCC(=O)Nc2ccc(Br)cc2)CC1	-7	-2	0	6	-8	x	x
COCCn1c(C)cc(C(=O)CSc2nnnn2C2CCCC2)c1C	0	60*	0	16	59*	35*	68*
C[C@H](CO)N1C[C@H](C)[C@H](CN(C)CC2CC2)OCCCC[C@H](C)Oc2ccc(NC(=O)Nc3ccc4c(c3)OCO4)cc2C1=O	x	41[16.7 µM]	x	x	x	x	x
O=C(Nc1ccncc1)c1cccc(S(=O)(=O)N2CCN(c3ccc(F)cc3)CC2)c1	1	14	1	32	47*	7	31
COc1ccc(C2c3c(oc4ccccc4c3=O)C(=O)N2Cc2ccncc2)cc1OC (configuration not stated)	-3	-21	x	5	-4	x	x
Cc1nc(N)nc(N)c1/C=C/C(C)(C)c1ccc(Cl)cc1	-11	30	0	x	47*	28*	23
CCOc1cc(CNCc2ccncc2)cc(Br)c1OCc1ccc(F)cc1	-4	63*	2	9	39*	4	8
COc1ccc(Cl)cc1NC(=O)Nc1ccccc1C(N)=O	4	7	0	-10	-11	x	x
O=Nc1ccc(O)c2ncccc12	1	i	0	38	54*	5	41*
C[C@@H]1CCCCO[C@@H](CN(C)S(=O)(=O)c2cccs2)[C@@H](C)CN([C@@H](C)CO)C(=O)c2cc(NC(=O)Cc3ccccc3)ccc2O1	x	5[16.7 µM]	x	x	x	x	x
CCOC(=O)c1ccc(NC(=O)CNC(=O)C2CCCCC2)cc1	1	x	2	-2	0	x	x
O=S(Cc1ccc(Br)cc1)Cc1nnc(SCc2ccc(Br)cc2)n1-c1ccccc1 (configuration not stated)	-8	38	0	41	44*	-4	28
C(=N\Nc1ccc2ccccc2n1)/c1ccc2c(c1)OCCO2	-5	u	0	41	64*	38*	70*
Cn1c(=O)cc(OCCCC(=O)Nc2cc(-c3ccncc3)ccn2)c2ccccc21	x	x	x	x	46*	23*	40*
CC(C)(C)c1ccc(Oc2ccc(NC(=O)c3ccco3)cn2)cc1	-6	11	0	16	43*	29*	59*
O=S(=O)(c1ccc(-c2csc(Nc3ccc(F)cc3)n2)cc1)N1CCCC1	1	4	0	26	46*	-11	24
COc1ccc(Cl)cc1NS(=O)(=O)c1cccc(C(=O)NC2CCN(Cc3ccccc3)CC2)c1	-6	x	1	11	48*	17*	33
C[C@@H]1C[C@@H]2OC(=O)[C@]3(C)[C@H]2[C@@H](OC3(C)O)[C@]2(C)C(=O)C=C[C@H]12 (some centres not stated)	0	-35	0	8	-25	x	x
OC[C@@H]1CN(Cc2ccc(-c3ccccc3)cc2)C[C@H](n2cnc3c(Nc4ccccc4)ncnc32)O1	-8	14	2	x	59*	1	30
C[C@@H]1CN([C@@H](C)CO)C(=O)c2ccccc2-c2ccccc2CO[C@@H]1CN(C)C(=O)CCN(C)C	x	-16[16.7 µM]	x	x	x	x	x
SMILES	GalR3 antagonist	HIV Env fusion	aDG glyco act	Gli-Sufu antag	COUP-TFII inh	Gal4-VP16 ctr	NR2F2 inh conf
O=C(C[C@@H]1CC[C@H](NS(=O)(=O)c2ccc(F)cc2)[C@@H](CO)O1)N1CCc2ccccc2C1	x	-4[16.7 µM]	x	x	x	x	x
C[C@@H]1CCCCO[C@H](CN(C)Cc2ccccc2)[C@H](C)CN([C@H](C)CO)C(=O)c2cc(NC(=O)Nc3ccccc3)ccc2O1	x	2[16.7 µM]	x	x	x	x	x
COc1ccccc1CNc1nc(Nc2cccc(-c3cnco3)c2)c2sccc2n1	-5	0	0	x	48*	1	21
Cc1ccc(S(=O)(=O)N2CCN(C(=O)Cc3ccc(S(=O)(=O)N4CCOCC4)s3)CC2)cc1	-2	38	0	13	14	x	x
CCN1C(=O)[C@H]2[C@@H](c3ccc(C)cc3)N3C(=O)N(c4ccc(C)cc4)C(=O)[C@@]3(Cc3ccccc3)[C@H]2C1=O	-2	-79	0	-4	5	x	x
CCN(CC)S(=O)(=O)c1cc(NC(=O)Cc2n[nH]c(=O)c3ccccc23)ccc1C	-2	0	0	3	21	x	x
O=C(O)[C@H]1CC=C[C@H]2CCN(Cc3ccc(Cl)c(Cl)c3)C(=O)[C@@H]12	0	-18	0	6	-9	x	x
O=C(C[C@@H]1C=C[C@H](NC(=O)c2ccc3c(c2)OCO3)[C@H](CO)O1)NCc1ccc(Cl)cc1	x	12[16.7 µM]	x	x	x	x	x
COc1ccc(-c2noc(CCCC(=O)Nc3ccc(C(N)=O)cc3)n2)cc1	-1	x	0	43	55*	39*	13
CN1Cc2sc(NC(=S)NC(=O)c3ccccc3)c(C#N)c2CC1(C)C	2	11	x	60*	40*	7	69*
C[C@H]1CCCCO[C@@H](CN(C)C(=O)Nc2ccc(F)cc2)[C@@H](C)CN([C@@H](C)CO)C(=O)c2cc(NC(=O)c3ccncc3)ccc2O1	x	-17[16.7 µM]	x	x	x	x	x
C[C@H](NC(=O)C[C@@H]1C[C@H]2c3cc(NC(=O)NC4CCCCC4)ccc3O[C@H]2[C@H](CO)O1)c1ccccc1	x	-7[16.7 µM]	x	x	x	x	x
COc1ccc(OCC(=O)N2CCN(c3nnc(-c4ccc(C)cc4)c4ccccc34)CC2)cc1	-7	17	1	3	38*	-7	16
Cc1cc2sc3ccc(C#CC4(O)CCCCC4)cc3c(=O)c2cc1C	-3	65*	1	x	89*	89*	109*
CCN(c1ccccc1)S(=O)(=O)c1cc(C(=O)Nc2ccc(Br)cc2)ccc1F	6	46	3	7	65*	-5	41*
COc1ccc(-c2csc(NC(=O)COc3ccc(N(C)S(=O)(=O)c4ccc(C)cc4)cc3)n2)cc1	1	x	0	50	40*	-14	25
Cc1noc(C)c1NC(=O)Nc1ccc2c(c1)C(=O)N([C@@H](C)CO)C[C@@H](C)[C@@H](CN(C)CC1CC1)OCCCC[C@@H](C)O2	x	10[16.7 µM]	x	x	x	x	x
CC[C@@]12C(=O)N(c3cccc(F)c3)C(=O)N1[C@H](c1ccc(F)cc1)[C@@H]1C(=O)N(C3CCCCC3)C(=O)[C@@H]12	x	x	0	-3	x	x	x
